# Results: PubChem BioAssay
# “And” between values parts separate entries of the source, which are not always exact repeats. Equal values may be shown once. Results filed as inconclusive are left out. The source made the active and inactive calls.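 Rule for the calls, unless noted: active = normalized viability below 100% at a tested concentration; inactive = the rest.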
# What was measured:
# [1] = growth inhibition of DIPG glioma cells, dose response, cell-based, SU-DIPG-XVII, MIPE5.0, CellTiter-Glo, qHTS (AID 1347060; cut-off not given, nearly all actives have AC50 up to about 26 µM); settings: SU-DIPG-XVII viability, CellTiter-Glo ATP luminescence
# [2] = growth inhibition of DIPG glioma cells, dose response, cell-based, SU-DIPG-XIII, MIPE5.0, CellTiter-Glo, qHTS (AID 1347064; cut-off not given, nearly all actives have AC50 up to about 23 µM); settings: SU-DIPG-XIII viability, CellTiter-Glo ATP luminescence
# [3] = viability loss in pontine glioma line – cell-based, SU-DIPG-XXV, MIPE5.0, CellTiter-Glo, qHTS, dose response (AID 1347065; cut-off not given, nearly all actives have AC50 up to about 26 µM;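 note: cells exposed to compound for 48 hours before ATP readout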); settings: CellTiter-Glo ATP luminescence
# [4] = SU-DIPG-VI glioma cell viability, MIPE4.0 library, CellTiter-Glo luminescence, qHTS (AID 1347066; cut-off not given, nearly all actives have AC50 up to about 30 µM;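 note: cells exposed to compound for 48 hours before readout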); settings: CellTiter-Glo ATP luminescence
# [5] = JHH-DIPG-1 glioma cell viability, MIPE5.0 library, CellTiter-Glo luminescence, qHTS (AID 1347067; cut-off not given, nearly all actives have AC50 up to about 26 µM;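 note: cells exposed to compound for 48 hours before readout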); settings: JHH-DIPG-1 glioma viability, CellTiter-Glo ATP luminescence
# [6] = SU-DIPG-XXV glioma cell viability, MIPE5.0 library, qHTS (AID 1347068; cut-off not given, nearly all actives have IC50 up to about 30 µM)
# [7] = sensitizers of A549 cells to miR-34 induction, primary screen, imaging, A549 dox-inducible miR-34, nuclei and caspase counts (AID 1347080;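 active = compounds whose cell count with miR-34 switched on is under 0.7 times the count with it off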); settings: A549 miR-34 inducible, Hoechst nuclei count, 48 h
# [8] = modifiers of HSF1 nuclear foci, imaging, Selleck Cancer Library (AID 1347162; in the data active = plate-normalised HSF1 focus index below about 0.46); settings: human cells, at 10 µM; SSMD: measured here: HSF1 foci SSMD mean; cell count: measured here: cell number; plate-normalised HSF1 focus index: stronger effect = lower value
# [9] = survival rescue of mitochondrial mutant cells in low glucose, primary screen, MELAS cybrids, Rieske KO mouse fibroblasts, CellTiter-Glo (AID 1508586;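 active = mean z-score across replicates of 1.96 or higher in either the MELAS or the Rieske mutant cell line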;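 note: z relative to plate mean and SD of compound and empty wells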)
# [10] = ovarian cancer cell viability with rucaparib, profiling panel, oncology-focused library, rucaparib conditional (AID 1508598); settings: patient-derived ovarian cancer cells, CellTiter-Glo viability, 144 h, stronger effect = lower value
# [11] = LFS_MB_P medulloblastoma growth inhibition, cell-based, chromothripsis tumors, cisplatin or BGB combos (AID 1671449; in the data active = inhibition above about 80%;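 note: cells exposed for 96 hours; 0% = vehicle DMSO and 100% = killing by high DMSO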); settings: LFS_MB_P medulloblastoma cells
# [12] = HDN33 neuroblastoma growth inhibition, cell-based, chromothripsis tumors, cisplatin or BGB combos (AID 1671450; in the data active = inhibition above about 80%;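 note: cells exposed to compound for four days; 0% = vehicle DMSO and 100% = cell killing by high DMSO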); settings: HDN33 neuroblastoma cells, stronger effect = higher value
compound,measurement,setting,value
NC(=O)c1ccc(I)c([N+](=O)[O-])c1,outcome,[1],inactive
same,outcome,[2],inactive
same,outcome,[3],inactive
same,outcome,[4],inactive
same,outcome,[5],inactive
same,outcome,[6],inactive
same,fold change,"[7]; stronger effect = lower value, cell number ratio, induced over uninduced",0.861 (inactive)
same,fold change,[7]; measured here: relative caspase fold change +Dox/-Dox,0.928
same,cell count,"[7]; measured here: total cells with miR-34 induction, stronger effect = lower value",7270
same,cell count,[7]; measured here: total cells without miR-34 induction,8450
same,SSMD,[8],1.45
same,cell count,[8],6730
same,plate-normalised HSF1 focus index,[8],1.07 (inactive)
same,z-score,"[9]; MELAS cybrid survival, CellTiter-Glo 48 h, stronger effect = higher value",-0.444 (inactive)
same,z-score,"[9]; Rieske KO mouse fibroblast survival, CellTiter-Glo 72 h",0.628
same,viability,"[10]; at 0.000305 µM, OCI-C5x cells, with rucaparib 10 µM, 100% = cells with rucaparib alone",109% (inactive)
same,viability,"[10]; at 0.000305 µM, OCI-C5x cells, without rucaparib",119% (inactive)
same,viability,"[10]; at 0.000305 µM, OCI-P5x cells, with rucaparib 20 µM, 100% = cells with rucaparib alone",98.3% (active)
same,viability,"[10]; at 0.000305 µM, OCI-P5x cells, without rucaparib",94.7% (active)
same,viability,"[10]; at 0.00122 µM, OCI-C5x cells, with rucaparib 10 µM, 100% = cells with rucaparib alone",110% (inactive)
same,viability,"[10]; at 0.00122 µM, OCI-C5x cells, without rucaparib",116% (inactive)
same,viability,"[10]; at 0.00122 µM, OCI-P5x cells, with rucaparib 20 µM, 100% = cells with rucaparib alone",102% (inactive)
same,viability,"[10]; at 0.00122 µM, OCI-P5x cells, without rucaparib",97.6% (active)
same,viability,"[10]; at 0.00488 µM, OCI-C5x cells, with rucaparib 10 µM, 100% = cells with rucaparib alone",113% (inactive)
same,viability,"[10]; at 0.00488 µM, OCI-C5x cells, without rucaparib",127% (inactive)
same,viability,"[10]; at 0.00488 µM, OCI-P5x cells, with rucaparib 20 µM, 100% = cells with rucaparib alone",101% (inactive)
same,viability,"[10]; at 0.00488 µM, OCI-P5x cells, without rucaparib",102% (inactive)
same,viability,"[10]; at 0.0195 µM, OCI-C5x cells, with rucaparib 10 µM, 100% = cells with rucaparib alone",127% (inactive)
same,viability,"[10]; at 0.0195 µM, OCI-C5x cells, without rucaparib",126% (inactive)
same,viability,"[10]; at 0.0195 µM, OCI-P5x cells, with rucaparib 20 µM, 100% = cells with rucaparib alone",103% (inactive)
same,viability,"[10]; at 0.0195 µM, OCI-P5x cells, without rucaparib",95.1% (active)
same,viability,"[10]; at 0.0781 µM, OCI-C5x cells, with rucaparib 10 µM, 100% = cells with rucaparib alone",119% (inactive)
same,viability,"[10]; at 0.0781 µM, OCI-C5x cells, without rucaparib",117% (inactive)
same,viability,"[10]; at 0.0781 µM, OCI-P5x cells, with rucaparib 20 µM, 100% = cells with rucaparib alone",97.2% (active)
same,viability,"[10]; at 0.0781 µM, OCI-P5x cells, without rucaparib",102% (inactive)
same,viability,"[10]; at 0.313 µM, OCI-C5x cells, with rucaparib 10 µM, 100% = cells with rucaparib alone",115% (inactive)
same,viability,"[10]; at 0.313 µM, OCI-C5x cells, without rucaparib",117% (inactive)
same,viability,"[10]; at 0.313 µM, OCI-P5x cells, with rucaparib 20 µM, 100% = cells with rucaparib alone",101% (inactive)
same,viability,"[10]; at 0.313 µM, OCI-P5x cells, without rucaparib",88.7% (active)
same,viability,"[10]; at 1.25 µM, OCI-C5x cells, with rucaparib 10 µM, 100% = cells with rucaparib alone",114% (inactive)
same,viability,"[10]; at 1.25 µM, OCI-C5x cells, without rucaparib",122% (inactive)
same,viability,"[10]; at 1.25 µM, OCI-P5x cells, with rucaparib 20 µM, 100% = cells with rucaparib alone",94.9% (active)
same,viability,"[10]; at 1.25 µM, OCI-P5x cells, without rucaparib",94.9% (active)
same,viability,"[10]; at 5 µM, OCI-C5x cells, with rucaparib 10 µM, 100% = cells with rucaparib alone",102% (inactive)
same,viability,"[10]; at 5 µM, OCI-C5x cells, without rucaparib",122% (inactive)
same,viability,"[10]; at 5 µM, OCI-P5x cells, with rucaparib 20 µM, 100% = cells with rucaparib alone",110% (inactive)
same,viability,"[10]; at 5 µM, OCI-P5x cells, without rucaparib",91.7% (active)
same,inhibition,"[11]; at 0.5 µM, stronger effect = higher value",-30.4% (inactive) and -3.77% (inactive)
same,inhibition,"[11]; measured here: combination with BGB IC20, at 0.005 µM",11.8% and -4.71%
same,inhibition,"[11]; measured here: combination with BGB IC40, at 0.005 µM",-7.86% and -37.5%
same,inhibition,"[11]; measured here: combination with BGB IC40, at 0.05 µM",5% and -21.1%
same,inhibition,"[11]; measured here: combination with cisplatin, at 0.5 µM, stronger effect = higher value",-54.2% and -27.9%
same,inhibition,"[11]; measured here: combination with cisplatin, at 5 µM, stronger effect = higher value",-10.7% and -15.7%
same,inhibition,"[12]; BGB combo, at 5 µM",13.3% and -25.3%
same,inhibition,[12]; at 0.5 µM,0.82% (inactive) and -18.3% (inactive)
same,inhibition,"[12]; cisplatin combo, at 5 µM",6.61% and -13.4%
same,inhibition,"[12]; measured here: with BGB IC20 combination, at 0.5 µM",-4.77% and -10.4%
